“And” between values parts separate entries of the source, which are not always exact repeats. Equal entries are not always repeated. Hit rate of the full screen: of about 5,500 compounds, about 2,000 (36%) were called active. Inconclusive results (about 18%) are left out. Cut-off read from the data, not from the text of the source: active = normalized growth mostly below about 0.91 (no sharp cut-off); inconclusive = no clear call, values can overlap the other calls; inactive = mostly above about 0.92. The list shows a part of the results.
Test: chemical genetic growth profiling, strain panel (AID 1159580);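 note: tested at 20 µM; growth read once vehicle control cultures reached saturation at 30 °C; 1 = growth at the plate median or of vehicle wells; lower values mean less growth of the strain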
Conditions: S. cerevisiae deletion strains, growth OD

Measured: normalized growth

NS(=O)(=O)c1cc(C2(O)NC(=O)c3ccccc32)ccc1Cl (stereo not given)
inactive: locus YAL021C, strain ccr4, active compounds read low 0.958 | locus YAL026C, strain drs2, active compounds read low 0.991 | locus YAL030W, strain snc1, active compounds read low 0.993 | locus YBL061C, strain skt5, active compounds read low 0.996 | locus YBR009C, strain hhf1, active compounds read low 1.01 | locus YBR021W, strain FUR4, active compounds read low 1.02 | locus YBR023C, strain chs3, active compounds read low 0.992 | locus YBR171W, strain sec66, active compounds read low 0.985 | locus YBR229C, strain ROT2, active compounds read low 1.01 | locus YBR231C, strain swc5, active compounds read low 0.972 | locus YBR279W, strain paf1, active compounds read low 0.996 | locus YCL011C, strain gbp2, active compounds read low 0.99 | locus YCL016C, strain dcc1, active compounds read low 0.987 | locus YCL029C, strain bik1, active compounds read low 1.02 | locus YCL061C, strain MRC1, active compounds read low 0.986 | locus YCL069W, strain vba3, active compounds read low 0.999 | locus YCR088W, strain abp1, active compounds read low 0.994 | locus YDL005C, strain med2, active compounds read low 0.974 | locus YDL035C, strain GPR1, active compounds read low 0.997 | locus YDL040C, strain nat1, active compounds read low 0.995 | locus YDL074C, strain BRE1, active compounds read low 1.03 | locus YDL101C, strain DUN1, active compounds read low 1.02 | locus YDL134C, strain PPH21, active compounds read low 1 | locus YDL185W, strain tfp1, active compounds read low 1.03 | locus YDL192W, strain arf1, active compounds read low 1.01 | locus YDR001C, strain nth1, active compounds read low 0.99 | locus YDR069C, strain doa4, active compounds read low 0.993 | locus YDR101C, strain arx1, active compounds read low 1 | locus YDR137W, strain rgp1, active compounds read low 1.01 | locus YDR159W, strain sac3, active compounds read low 1.01 | locus YDR162C, strain NBP2, active compounds read low 1.01 | locus YDR195W, strain ref2 0.929 | locus YDR297W, strain sur2, active compounds read low 0.995 | locus YDR318W, strain mcm21, active compounds read low 1.02 | locus YDR334W, strain swr1, active compounds read low 1.01 | locus YDR335W, strain msn5, active compounds read low 0.991 | locus YDR388W, active compounds read low 1.02 | locus YDR392W, strain spt3, active compounds read low 1.04 | locus YDR502C, strain sam2, active compounds read low 1.02 | locus YEL003W, strain gim4, active compounds read low 0.985 | locus YEL037C, strain rad23, active compounds read low 0.992 | locus YEL061C, strain CIN8 (second series), active compounds read low 1 | locus YEL061C, strain CIN8, active compounds read low 1.01 | locus YER015W, strain faa2, active compounds read low 0.985 | locus YER016W, strain bim1, active compounds read low 0.997 | locus YER110C, active compounds read low 1.02 | locus YER111C, strain swi4, active compounds read low 0.997 | locus YER155C, strain BEM2 (second series), active compounds read low 0.939 | locus YER155C, strain BEM2, active compounds read low 1.01 | locus YER167W, strain BCK2, active compounds read low 1.01 | locus YFR010W, strain ubp6, active compounds read low 0.982 | locus YGL078C, strain dbp3, active compounds read low 1.02 | locus YGL086W, strain mad1, active compounds read low 1.01 | locus YGL167C, strain pmr1, active compounds read low 0.99 | locus YGL173C, strain kem1, active compounds read low 0.968 | locus YGL227W, strain vid30, active compounds read low 0.997 | locus YGL240W, strain doc1, active compounds read low 0.964 | locus YGL248W, strain PDE1, active compounds read low 1.02 | locus YGL253W, strain hxk2, active compounds read low 1 | locus YGR078C, strain PAC10, active compounds read low 1.02 | locus YGR135W, strain pre9, active compounds read low 1.04 | locus YGR229C, strain SMI1, active compounds read low 1.01 | locus YGR252W, strain gcn5, active compounds read low 0.991 | locus YHR013C, strain ard1, active compounds read low 0.952 | locus YHR027C, strain rpn1, active compounds read low 0.99 | locus YHR030C, strain SLT2, active compounds read low 1.01 and 0.984 | locus YHR079C, strain IRE1 (second series), active compounds read low 1.01 | locus YHR079C, strain IRE1, active compounds read low 0.99 | locus YHR094C, strain hxt1, active compounds read low 1.01 | locus YHR129C, strain ARP1, active compounds read low 1.01 | locus YHR142W, strain chs7, active compounds read low 1.01 | locus YHR200W, strain rpn10, active compounds read low 1.02 | locus YIL066C, strain RNR3, active compounds read low 1.01 | locus YIL073C, strain SPO22, active compounds read low 1.06 | locus YIL125W, strain kgd1, active compounds read low 1.01 | locus YIR030C, strain dcg1, active compounds read low 1.03 | locus YJL092W, strain hpr5, active compounds read low 0.993 | locus YJL095W, strain BCK1 (second series), active compounds read low 0.997 | locus YJL095W, strain BCK1, active compounds read low 1.03 and 0.98 | locus YJL115W, strain asf1, active compounds read low 0.983 | locus YJL129C, strain trk1, active compounds read low 0.979 | locus YJL134W, strain LCB3, active compounds read low 1 | locus YJL154C, strain vps35, active compounds read low 0.984 | locus YJL164C, strain tpk1, active compounds read low 0.981 | locus YJL166W, strain qcr8, active compounds read low 0.977 | locus YJL168C, strain set2, active compounds read low 1.02 | locus YJL187C, strain SWE1 (second series), active compounds read low 1.03 | locus YJL187C, strain SWE1, active compounds read low 0.991 | locus YJR043C, strain POL32, active compounds read low 0.986 | locus YJR066W, strain TOR1, active compounds read low 0.946
